# p53 reactivation = qHTS assay for re-activators of p53 using a Luc reporter. H1299 p53-A138V BP100-luciferase reporter, luminescence, 24 h. Potency, µM (series often up to 92.2 µM), inactives show at the top dose activity change, positive = activation, usual class: activators. 320,000 compounds, 0.063% hits. AID 504706, 2011; note: potency is the fitted concentration of half-maximal effect; % of control where 0% means no effect; nearly all actives have a fitted effect of over 45% in size
#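 p53-null H1299 cells stably carrying temperature-sensitive p53-A138V and a BP100-luciferase reporter were pinned with compounds (4-point, 1:5 series) and held 24 hrs at 37 deg C. Luminescence was read 10 min after detection reagent.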
# CCT chaperon mod = High-Throughput Screening for Modulators of Cytosolic Chaperonin Activity | purified chaperonin ATPase assay, HTRF ADP detection, 30 min | 360,000 compounds, 0.3% hits | activity change, % (test concentration not listed), hits read low | AID 651819, 2012; in the data active = activity change below about -30%; note: % is set by controls: 0 for no effect and ±100 for the full control effect
#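 TRiC (40 or 20 nM final, by batch activity) in 30 mM Tris pH 7.4, 100 mM KCl, 5 mM MgCl2, 1 mM DTT was treated with compound at 76 uM single dose, then 10 uM ATP, 30 min at 37 °C. ADP was read by HTRF Transcreener.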
# MmCpn inh = Inhibitors of TCP-1 ring complex (TRiC) of Methanococcus maripaludis (MmCpn): qHTS; Chaperonin Mm-Cpn (Methanococcus maripaludis); purified Mm-Cpn ATPase, ADP Transcreener TR-FRET; Potency, µM (series often up to 76.9 µM), for the others: top-dose activity, negative = inhibition, most hits filed as inhibitors; 330,000 compounds, 0.031% hits; note: potency is the fitted concentration of half-maximal effect; % is set by controls: 0 for no effect and ±100 for the full control effect; nearly all actives have a fitted effect of over 80% in size
#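 ATPase turnover read by TR-FRET ADP competition (Eu cryptate antibody/ADP-d2, 665/590 nm): 10uM ATP final, 25nM Mm-CPN final, 30 min 37degC after 10-min compound preincubation, pH 7.4 Tris/KCl/MgCl2/DTT buffer.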
# S-ASM inh = Inhibitors of Secretory Acid Sphingomyelinase (S-ASM): qHTS; Sphingomyelin phosphodiesterase (Homo sapiens), P17405; placental ASM, HMU-PC fluorogenic substrate, 60 min; Potency, µM (top dose mostly 57.5 µM), for inactives: at the highest dose activity change, negative = inhibition, actives largely listed as inhibitors; 340,000 compounds, 0.006% hits; note: potency is the fitted concentration of half-maximal effect
#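 qHTS format. ASM enzyme prepared from human placenta hydrolyses the fluorogenic substrate HMU-PC0 (9 uM final) over 60 min at 37 °C after a 10 min compound preincubation.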
# 12-LOX inh = Primary qHTS assay for inhibitors of human arachidonate 12S-lipoxygenase (ALOX12): Round 2. AID 1671190, 2021. Potency, µM (series often up to 108 µM), without a hit: at the top dose activity change, negative = inhibition, actives largely listed as inhibitors. Polyunsaturated fatty acid lipoxygenase ALOX12 (Homo sapiens), P18054. purified 12hLO, xylenol orange hydroperoxide absorbance. 580,000 compounds, 1.1% hits; note: potency is the fitted concentration of half-maximal effect; % is set by controls: 0 for no effect and ±100 for the full control effect
# Target sequence (P18054 whole entry, looked up): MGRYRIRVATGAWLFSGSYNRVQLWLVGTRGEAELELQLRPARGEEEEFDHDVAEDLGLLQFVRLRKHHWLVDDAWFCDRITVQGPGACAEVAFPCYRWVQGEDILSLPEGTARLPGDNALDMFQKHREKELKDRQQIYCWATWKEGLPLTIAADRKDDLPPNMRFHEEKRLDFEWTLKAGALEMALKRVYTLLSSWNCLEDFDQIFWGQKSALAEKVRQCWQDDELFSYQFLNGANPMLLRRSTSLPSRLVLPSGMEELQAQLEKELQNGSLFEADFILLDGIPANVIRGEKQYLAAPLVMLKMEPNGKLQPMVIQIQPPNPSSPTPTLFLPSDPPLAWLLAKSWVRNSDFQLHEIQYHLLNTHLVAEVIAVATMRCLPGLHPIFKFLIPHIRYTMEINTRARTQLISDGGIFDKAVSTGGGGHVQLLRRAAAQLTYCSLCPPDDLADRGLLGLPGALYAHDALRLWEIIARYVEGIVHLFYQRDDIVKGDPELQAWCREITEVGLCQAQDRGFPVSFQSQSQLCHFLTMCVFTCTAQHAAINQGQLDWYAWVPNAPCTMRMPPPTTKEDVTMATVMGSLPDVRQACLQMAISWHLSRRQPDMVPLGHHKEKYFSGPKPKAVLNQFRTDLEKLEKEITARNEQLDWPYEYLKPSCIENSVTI
#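 Hydroperoxide product was detected by ferrous iron/xylenol orange as the 573 to 405 nm absorbance ratio. Arachidonic acid at 40 uM (final) was turned over for 30 min at room temperature by 150 nM human 12hLO, pH 7.0 Hepes buffer, after 15 min compound preincubation.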
# PINK1 expr mod = A Quantitative High throughput Screen to Identify Chemical Modulators of PINK1 Expression; PINK1 immunofluorescence, high-content cytometry, 24 h; Potency, µM (titrated, usually from 76.6 µM), inactives show at the highest dose activation (PINK1 increase), actives largely listed as activators; 410,000 compounds, 0.2% hits; AID 624263, 2012; active = well fitted activation curve with a large enough effect; inconclusive = small, poorly fitted or top-dose-only effect; cell line not stated here; note: potency is the fitted concentration of half-maximal effect; % of control where 0% means no effect; nearly all actives have a fitted effect of over 65% in size
#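 Readout is PINK1 immunofluorescence, quantified alongside mitochondrial, cell and nuclear markers by laser-scanning microplate cytometry. Cells from a stable line were exposed to compound titrations (5 concentrations) for 24 hours, with CCCP controls.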
# Starred values were filed as active, the others as inactive; i = inactive; u = inconclusive; x = not tested or not shown; ! = a repeat was not active; [ ] = dose if it differs, or a comment. Rows were chosen to be rich in hits. Some 1.4% of all compounds tested hit in one or more screens of this group. Unless noted, calls come from the whole dose curve; as a rule, active = well fitted curve in the direction sought with a large enough effect; inconclusive = small, poorly fitted or top-dose-only effect, or another doubt; inactive = no such curve, though single readings can be large; an effect the other way counts as inactive or inconclusive.
SMILES,p53 reactivation,CCT chaperon mod,MmCpn inh,S-ASM inh,12-LOX inh,PINK1 expr mod
COc1ccccc1CNCC(c1ccccc1)c1ccccc1,-6%,x,0%,x,2.5µM*,x
O=C(CCc1ncc(-c2ccccc2F)o1)N1CCN(S(=O)(=O)c2ccc(F)c(Cl)c2)CC1,x,x,x,x,10%,x
O=C(c1ccc(F)cc1)N1CCC2(CC1)NC(=O)N(c1ccccc1Cl)N2,x,x,x,x,1.3µM*,x
Cc1c(C(=O)OCCOc2c(Cl)cc(Cl)cc2Cl)sc(=S)n1C,x,x,x,x,-5%,x
Cc1cc2nn(-c3cccc4ccccc34)nc2cc1N,u,0,0%,138%,u,11%
CCc1ccc(NC(=O)C2CCCN(S(=O)(=O)c3ccc4[nH]c(=O)ccc4c3)C2)cc1 (configuration not stated),17%,-71*,-4%,-1%,-4%,3%
COc1ccc(CCN2CCC(CNC(=O)c3cnn(-c4ccc(C)cc4)c3C3CCN(C(=O)OC(C)(C)C)CC3)CC2)cc1,x,x,x,x,40µM*,-2%
C=CCn1c(C)c(/C=C/c2cc[n+](C)cc2)c2ccccc21,x,-1,u,-21%,-34%,u
c1ccc2sc(SN3CCOCC3)nc2c1,12%,0,-1%,0%,13µM*!,0%
Fc1ccc(-c2csc(=S)[nH]2)cc1,-5%,-1,-7%,1%,7.9µM*!,3%
O=C1C(=Cc2cccs2)C(=O)c2ccccc21,9%,-4,-3%,2%,-35%,2%
NS(=O)(=O)c1ccc(CNC(=O)c2cc(-c3cccnc3)nc3ccc(Cl)cc23)cc1,-5%,-1,-2%,0%,72%,5%
Cc1ccc(S(=O)(=O)/N=C2/NC(=O)/C(=C/c3ccc(Br)o3)S2)cc1,-18%,-3,-2%,44%,1µM*,-2%
CNC12CC3CC(CC(C3)C1)C2,x,x,x,x,11%,x
Cc1onc(-c2c(F)cccc2Cl)c1C(=O)Nc1cc(S(=O)(=O)N2CCCCC2)ccc1O,x,-2,x,-16%,u,16µM*
CS(=O)(=O)Nc1cccc(NC(=O)c2ccc(-n3ccnc3)c3ccoc23)c1,x,-4,x,x,10µM*,0%
CCOC(=O)c1cc2ccc3ccccc3c2oc1=O,-11%,-2,-6%,i,-12%,2%
O=C(N/N=C(\CC(=O)c1cccs1)C(F)(F)F)c1ccncc1,5%,-1,2%,-10%,13%,-1%
Cc1[nH]n(-c2ncc(-c3ccccc3)s2)c(=O)c1C(c1ccc(Br)cc1)C(C#N)C#N (configuration not stated),x,-2,0%,-7%,25µM*,u
C(=N\N=C\c1ccccc1)/c1ccccc1,2%,0,2%,2%,-7%,7%
O=[N+]([O-])c1cc(/C=N/n2c(-c3ccncc3)n[nH]c2=S)ccc1Cl,10%,1,-2%,0%,-28%,0%
CCCSc1nnc(NC(=O)CSc2sc3c(O)cc(=O)[nH]c3c2C#N)s1,1%,-2,-4%,-18%,50µM*,2%
CCC(=O)Oc1c(Sc2ccc(C)cc2)c(C)nn1-c1ccccc1,x,x,x,x,u,1%
O=C1/C(=C/c2ccco2)SC(=S)N1c1cccnc1,15%,-1,3%,-9%,40µM*,-1%
Cc1ccc(NC(=S)NC(=O)c2ccc(F)cc2)cc1S(=O)(=O)Nc1cccc(Cl)c1,10%,-1,-5%,-16%,13µM*,u
SMILES,p53 reactivation,CCT chaperon mod,MmCpn inh,S-ASM inh,12-LOX inh,PINK1 expr mod
Cc1ccc(CNS(=O)(=O)c2ccc3c(c2)NC(=O)CS3)cc1,-2%,-74*,3%,-2%,6%,-1%
CCN(CC)CCNc1ncnc2c1oc1nc(C)c3c(c12)CC(C)(C)OC3,x,x,x,x,-18%,x
CCN(C(=O)c1cc2ccc(OC)cc2[nH]1)C1CCCCC1,x,x,x,x,-20%,x
COC(=O)C1CCN(c2nc3ccccc3nc2C(C#N)C(=O)OCC(C)C)CC1 (configuration not stated),6%,-40*,0%,-5%,0%,1%
O=C(Nc1ccc(Cc2ccncc2)cc1)Nc1ccc(Cc2ccncc2)cc1,x,x,x,x,26%,x
Cc1ccccc1S(=O)(=O)N1CCC(n2c(CC(C)C)nc3cccnc32)CC1,x,x,x,x,-7%,x
CCc1cccc(NC(=O)C2CCCN(S(=O)(=O)c3c(C)[nH]c(=O)[nH]c3=O)C2)c1 (configuration not stated),x,-41*,x,1%,-24%,1%
CC(=O)c1ccc(Sc2ccccc2)c([N+](=O)[O-])c1,2%,-2,-2%,-3%,-14%,0%
Cc1ccc(NC(=O)Cn2nc(C)c([N+](=O)[O-])c2C)cc1C,5%,0,-4%,-2%,6%,3%
CC1(C)CC(=O)C2=C(C1)N1CCc3cc4c(cc3C1=CC2c1ccc(F)cc1)OCCCO4 (configuration not stated),x,x,x,x,25µM*,x
CCCC(=O)NNC(=S)NC(C)c1ccccc1 (configuration not stated),x,x,x,x,10%,x
O=C1NCc2ccccc2CC12CCCN(Cc1ccc(O)cc1)C2 (configuration not stated),x,x,x,x,-2%[6.33 µM],x
Cc1ccccc1-c1cc(C(=O)NCc2cccc(Br)c2)n(CC2CC(c3cccnc3)=NO2)n1 (configuration not stated),-6%,-1,-22%,-21%,40µM*,2%
O=C(c1ccc(S(=O)(=O)N2CCC(c3nc4ccccc4[nH]3)CC2)cc1)N1CCOCC1,-1%,-4,-1%,1%,5.6µM*,4%[38.3 µM]
COCC(C)NS(=O)(=O)c1c(C)c(C)c(C)c(C)c1C (configuration not stated),x,x,x,x,23%,x
Cc1nnc(SCC(=O)Nc2sc3c(c2C#N)CCC(C)C3)n1Cc1ccccc1 (configuration not stated),x,x,x,x,20µM*,x
COc1ccc(-c2ccc(C(=S)N3CCN(C(C)=O)CC3)o2)cc1,-10%,0,-6%,-7%,14µM*,-3%[38.3 µM]
CC(C)[C@H](NC(=O)OC(C)(C)C)c1nnc(S(=O)(=O)Cc2c(F)cccc2Cl)o1,-22%,0,0%,-2%,19%,6.3µM*
NNc1ccccc1Br,x,x,x,x,8.9µM*,x
S=c1[nH]nc(CSc2nc3ccccc3s2)n1Cc1ccccc1,0%,-3,0%,1%,u,-1%
O=C(Nc1oc2ccccc2c(=O)c1-c1cccc(Cl)c1)c1cccc([N+](=O)[O-])c1,x,x,x,x,-31%,x
